In one assay the target is Albumin (Bos taurus) (UniProt P02769). Kind of assay: bovine serum albumin binders on microarray, profiling panel, artefact control for SMM control protein annotation, biochemical, small-molecule microarray, Alexa647 label, 635/667 nm fluorescence (AID 1118).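 Further: score merges 667 nm emission intensity and signal-to-noise per printed compound spot.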 Conditions: BSA-A647 binding, fluorescence 635 nm, higher = more signal.
The nature of assay [1]: small-molecule microarray binders of probe aXIP, primary screen, biochemical, NeuroSMM set, 635/667 nm fluorescence (AID 1119).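 Further: probe is the protein aXip251-270 applied at 1 µg/mL to compound-printed slides; binding of probe to printed compounds measured as 667 nm fluorescence plus signal to noise.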 The note with it: higher = more signal, called active from +8 up or from −8 down.
Assay [2] can be described thus: small-molecule binders of probe aNOTCH3, primary screen, biochemical, small-molecule microarray, 635/667 nm fluorescence (AID 1120).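 Further: probe is a biotin-tagged antibody raised against NOTCH3 rather than NOTCH3 protein; score merges spot fluorescence near 667 nm with spot signal to noise.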 Conditions: higher = more signal.
Assay [3] is described as follows: small-molecule binders of probe aNOTCH2, primary screen, biochemical, small-molecule microarray, 635/667 nm fluorescence (AID 1121).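 Further: score merges feature fluorescence read at 667 nm with its signal to noise.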 Conditions: higher = more signal.
Assay [4] concerns the target Carbonic anhydrase 2 (Homo sapiens) (UniProt P00918). Kind of assay: CAII small-molecule binders, profiling panel, biochemical, small-molecule microarray, Alexa647-labelled CAII (AID 1122). The note with it: CAII-A647 binding fluorescence, higher = more signal.
Assay [5] in a line: COS7 lysate on small-molecule microarray, probe aHis, 635 nm (AID 1123).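 Further: z-score combines 667nm fluorescence intensity with signal-to-noise per printed compound spot.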 The note with it: COS7 cell lysate, fluorescence, higher = more signal.
Assay [6] in a line: compound binding in COS7 lysate, probe aLAP1, primary screen, cell lysate, small-molecule microarray (AID 1124).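 Further: lysate comes from COS7 cells expressing LAP1 and is applied at 0.3 µg/mL; score merges spot fluorescence near 667 nm with signal-to-noise over triplicate slides.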 The note with it: probe aLAP1, fluorescence, higher = more signal.
A further assay deals with Sam68 (KHDRBS1). Kind of assay: Sam68 small-molecule binders, primary screen, biochemical, small-molecule microarray, 635 nm fluorescence (AID 1125).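 Further: score merges 667 nm channel intensity with signal to noise over triplicate slides.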 Conditions: small-molecule microarray binding, higher = more signal.
For assay [7], the system named is Chordin-like protein 2 (CHRDL2). Kind of assay: CHRDL2 small-molecule binders, primary screen, biochemical, small-molecule microarray, 635 nm fluorescence (AID 1126).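 Further: printed compound slides probed with Chrdl2 protein at 4 µg/mL for 1 h at 4 C; score merges 667 nm emission intensity with signal to noise over three replicate slides.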 Conditions: small-molecule microarray binding, fluorescence 635 nm; higher = more signal.
Assay [8] deals with Concanavalin-A (Canavalia ensiformis) (UniProt P02866). Nature of the assay: ConA small-molecule binders, primary screen, artefact control for SMM control protein annotation, biochemical, small-molecule microarray, Alexa647 label, 635 nm (AID 1127).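 Further: z combines 667 nm emission intensity with signal-to-noise across three replicate slides.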 Conditions: ConA-A647 binding fluorescence, higher = more signal.
Concanavalin-A (Canavalia ensiformis), sequence (P02866 whole entry, looked up): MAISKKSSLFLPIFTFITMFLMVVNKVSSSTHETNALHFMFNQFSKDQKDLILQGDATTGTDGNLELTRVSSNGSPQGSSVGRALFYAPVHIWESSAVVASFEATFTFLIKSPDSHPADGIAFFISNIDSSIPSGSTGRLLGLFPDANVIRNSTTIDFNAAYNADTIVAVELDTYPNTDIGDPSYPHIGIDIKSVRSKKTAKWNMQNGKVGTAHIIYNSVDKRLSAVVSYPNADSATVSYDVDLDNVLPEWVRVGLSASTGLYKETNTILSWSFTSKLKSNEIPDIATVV
The nature of assay [9]: anti-His antibody binders, primary screen, artefact control for SMM control protein annotation, biochemical, small-molecule microarray, 635 nm fluorescence (AID 1128).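 Further: score merges feature fluorescence with signal-to-noise for each printed compound spot.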 The note with it: anti-His Alexa647 antibody binding, higher = more signal.
Assay [10] concerns Human papillomavirus type 1a E7 protein (residues 1-88). Kind of assay: HPV1a E7 small-molecule binders, primary screen, biochemical, small-molecule microarray, residues 1-88, 635 nm (AID 1129). The note with it: small-molecule microarray binding, fluorescence 635 nm; higher = more signal.
The target of assay [11] is Focal adhesion kinase 1 (Homo sapiens) (UniProt Q05397). Kind of assay: small-molecule microarray binders of FAK, primary screen, biochemical, 635/667 nm fluorescence, BSA, DTT (AID 1130).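 Further: composite of spot emission at 667 nm and signal to noise over triplicate slides.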 The note with it: PTK2 binding, 635 nm fluorescence, higher = more signal.
Focal adhesion kinase 1 (Homo sapiens), sequence (Q05397 whole entry, looked up): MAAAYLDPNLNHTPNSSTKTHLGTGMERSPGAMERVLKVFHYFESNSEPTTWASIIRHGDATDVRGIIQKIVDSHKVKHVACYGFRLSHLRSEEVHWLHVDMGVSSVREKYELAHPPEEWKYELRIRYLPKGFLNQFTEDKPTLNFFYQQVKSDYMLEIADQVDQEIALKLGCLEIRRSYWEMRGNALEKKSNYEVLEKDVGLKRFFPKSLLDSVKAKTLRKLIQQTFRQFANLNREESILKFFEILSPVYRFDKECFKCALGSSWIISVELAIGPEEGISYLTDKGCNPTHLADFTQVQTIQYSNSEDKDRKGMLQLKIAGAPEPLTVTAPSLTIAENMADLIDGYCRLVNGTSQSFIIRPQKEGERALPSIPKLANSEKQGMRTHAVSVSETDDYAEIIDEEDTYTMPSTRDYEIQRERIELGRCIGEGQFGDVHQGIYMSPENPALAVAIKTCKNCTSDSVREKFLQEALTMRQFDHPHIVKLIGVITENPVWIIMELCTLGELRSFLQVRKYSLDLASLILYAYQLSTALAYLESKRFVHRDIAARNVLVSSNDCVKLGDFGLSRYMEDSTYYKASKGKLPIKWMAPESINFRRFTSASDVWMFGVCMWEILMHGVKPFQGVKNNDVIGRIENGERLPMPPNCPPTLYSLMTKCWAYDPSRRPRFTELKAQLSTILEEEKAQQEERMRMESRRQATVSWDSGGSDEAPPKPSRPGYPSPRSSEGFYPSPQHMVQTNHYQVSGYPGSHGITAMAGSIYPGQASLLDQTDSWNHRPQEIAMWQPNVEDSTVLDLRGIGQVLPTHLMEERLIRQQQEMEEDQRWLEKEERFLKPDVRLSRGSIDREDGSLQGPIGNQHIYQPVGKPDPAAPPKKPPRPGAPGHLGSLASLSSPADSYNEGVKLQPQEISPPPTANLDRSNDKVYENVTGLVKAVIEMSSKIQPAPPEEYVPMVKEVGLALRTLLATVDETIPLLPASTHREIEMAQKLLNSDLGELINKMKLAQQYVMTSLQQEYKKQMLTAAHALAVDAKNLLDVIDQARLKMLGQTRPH
Assay [12] concerns Fibrinogen (Alexa647-labelled). Kind of assay: fibrinogen binders on compound microarrays, profiling panel, artefact control for SMM control-protein annotation, biochemical, small-molecule microarray, 635/667 nm fluorescence (AID 1131).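 Further: z-score merges 667 nm fluorescence with per-spot signal-to-noise over triplicate slides.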 Conditions: fibrinogen-A647 binding fluorescence, higher = more signal.
Assay [13] deals with Follistatin (Homo sapiens) (UniProt P19883). Nature of the assay: follistatin binders on small-molecule microarrays, primary screen, biochemical, small-molecule microarray, 635/667 nm fluorescence (AID 1132). Conditions: FST binding, 635 nm fluorescence, higher = more signal.
Follistatin (Homo sapiens), sequence (P19883 whole entry, looked up): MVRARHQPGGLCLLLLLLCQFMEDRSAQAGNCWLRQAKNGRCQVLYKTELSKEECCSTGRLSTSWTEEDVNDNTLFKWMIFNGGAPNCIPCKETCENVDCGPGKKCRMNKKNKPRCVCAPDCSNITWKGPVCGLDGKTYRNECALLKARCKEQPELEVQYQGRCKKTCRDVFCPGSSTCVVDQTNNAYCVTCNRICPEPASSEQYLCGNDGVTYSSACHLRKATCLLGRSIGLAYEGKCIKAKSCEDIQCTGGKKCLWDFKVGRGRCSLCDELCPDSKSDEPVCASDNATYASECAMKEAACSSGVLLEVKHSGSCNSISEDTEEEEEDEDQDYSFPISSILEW
For assay [14], the target named is Fibroblast growth factor 2 (Homo sapiens) (UniProt P09038). Kind of assay: FGF2 binders on small-molecule microarrays, primary screen, biochemical, small-molecule microarray, 635/667 nm fluorescence (AID 1133). Conditions: small-molecule microarray binding, FGF2, fluorescence 635/667; higher = more signal.
Fibroblast growth factor 2 (Homo sapiens), sequence (P09038 whole entry, looked up): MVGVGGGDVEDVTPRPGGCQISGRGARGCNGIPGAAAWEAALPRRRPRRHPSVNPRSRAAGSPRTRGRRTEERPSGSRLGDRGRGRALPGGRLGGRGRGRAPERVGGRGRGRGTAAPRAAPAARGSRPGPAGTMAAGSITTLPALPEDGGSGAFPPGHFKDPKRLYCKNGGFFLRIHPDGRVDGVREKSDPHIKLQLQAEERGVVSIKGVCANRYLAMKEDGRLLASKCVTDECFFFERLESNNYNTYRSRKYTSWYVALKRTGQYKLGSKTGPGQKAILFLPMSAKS
The nature of assay [15]: mitochondrial membrane potential change in A549 cells, profiling panel, cell-based, JC-1 fluorescence, basal, 24 h, 100 nL (AID 1138).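 Further: A549 lung adenocarcinoma cells under basal conditions with no added stimulus; test concentration not given here.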 Conditions: higher = more signal.
The subject of another assay is Lefty1. Nature of the assay: Lefty1 binders on small-molecule microarrays, primary screen, biochemical, small-molecule microarray, 635/667 nm fluorescence (AID 1139). Conditions: small-molecule microarray binding, fluorescence 635/667; higher = more signal.
The test system of assay [16] is wheat germ agglutinin (Triticum aestivum), Alexa647-labelled. Nature of the assay: wheat germ agglutinin binders on compound microarrays, profiling panel, artefact control for SMM control-protein annotation, biochemical, small-molecule microarray, 635/667 nm fluorescence (AID 1140).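 Further: score merges 667 nm feature emission with signal to noise over triplicate slides.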 Conditions: WGA-A647 binding, 635 nm fluorescence, higher = more signal.
Assay [17] concerns the target Luciferin 4-monooxygenase (Photinus pyralis) (UniProt P08659). Nature of the assay: firefly luciferase enzyme inhibitors, primary screen, biochemical, luminescence, purified enzyme, 2006 set (AID 1141).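 Further: cell-free assay with purified firefly luciferase at 100 ng per well in PBS; test concentration not given here.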 The note with it: SteadyGlo luminescence, 30 min, higher = more signal, called active from +8 up or from −8 down.

The structures appear in SMILES notation. Activity calls are given as the source filed them.

Luciferin 4-monooxygenase (Photinus pyralis), sequence (P08659 whole entry, looked up): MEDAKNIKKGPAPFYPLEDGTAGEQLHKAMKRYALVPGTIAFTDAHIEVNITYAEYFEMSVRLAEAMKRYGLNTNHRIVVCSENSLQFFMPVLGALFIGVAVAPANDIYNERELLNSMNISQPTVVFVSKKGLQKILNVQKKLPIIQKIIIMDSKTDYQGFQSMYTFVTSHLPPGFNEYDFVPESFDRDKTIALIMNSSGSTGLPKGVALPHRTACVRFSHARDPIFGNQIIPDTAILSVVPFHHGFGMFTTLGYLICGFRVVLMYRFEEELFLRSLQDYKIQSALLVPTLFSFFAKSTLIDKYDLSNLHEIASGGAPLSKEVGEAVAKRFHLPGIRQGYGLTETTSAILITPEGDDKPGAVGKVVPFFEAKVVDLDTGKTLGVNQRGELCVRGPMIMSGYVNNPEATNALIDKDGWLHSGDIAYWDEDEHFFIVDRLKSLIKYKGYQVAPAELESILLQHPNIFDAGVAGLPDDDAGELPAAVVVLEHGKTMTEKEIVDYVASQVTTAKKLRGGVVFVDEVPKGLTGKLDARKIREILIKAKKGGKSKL
Albumin (Bos taurus), sequence (P02769 whole entry, looked up): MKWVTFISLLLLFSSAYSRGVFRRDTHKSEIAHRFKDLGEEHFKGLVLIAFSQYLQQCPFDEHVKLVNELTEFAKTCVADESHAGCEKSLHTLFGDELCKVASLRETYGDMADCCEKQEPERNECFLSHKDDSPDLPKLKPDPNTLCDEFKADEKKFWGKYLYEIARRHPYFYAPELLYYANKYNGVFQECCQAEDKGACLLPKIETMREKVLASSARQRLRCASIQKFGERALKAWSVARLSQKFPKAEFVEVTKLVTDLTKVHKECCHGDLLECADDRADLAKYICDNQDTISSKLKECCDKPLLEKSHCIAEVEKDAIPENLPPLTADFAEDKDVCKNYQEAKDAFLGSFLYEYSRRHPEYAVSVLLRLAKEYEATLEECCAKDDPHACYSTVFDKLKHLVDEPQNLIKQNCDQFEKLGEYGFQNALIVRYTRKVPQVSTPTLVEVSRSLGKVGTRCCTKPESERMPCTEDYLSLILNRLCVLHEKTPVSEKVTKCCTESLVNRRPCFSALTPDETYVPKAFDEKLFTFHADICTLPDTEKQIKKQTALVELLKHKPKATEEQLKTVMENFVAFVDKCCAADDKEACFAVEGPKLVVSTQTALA

Regarding `Cc1ccc(S[C@]2(C(=O)NC3CC3)CC(=O)N(Cc3ccccc3)[C@@H]2c2ccc(CO)cc2I)cc1`, the composite z-score was 0.596 with Albumin (Bos taurus); -0.209 in assay [2]; 0.0012 in assay [3]; 0.742 in assay [4]; 2.25 in [5]; 0.337 in assay [6]. Besides, the composite z-score in the assay on Sam68 (KHDRBS1) is 0.0282; in assay [7], -0.682; in assay [8] it was -0.391; in assay [9], -0.744; in assay [10], -0.0095; in assay [11], -0.557. The composite z-score in assay [12] was -0.394; in [13] it was -0.868; in assay [14] it was -0.131; in the assay with Lefty1, -1.86; in assay [16], -0.567. The composite Z-score in [1] is -0.35 (inactive). Further, the z-score was 2.49 in assay [15] and -1.42 (inactive) in assay [17].

As for `C=CCN1C(=O)[C@]2(O[C@H](CCn3cc([C@H](O)c4ccccc4)nn3)[C@@H]([Si](C)(C)c3ccc(OC)cc3)[C@@H]2C)c2cc(N3CCC3=O)ccc21`, the composite z-score was 0.621 with Albumin (Bos taurus); -0.226 in [2]; -0.0826 in assay [3]; 0.337 in [4]; 0.855 in [5]; 0.407 in assay [6]. The composite z-score with Sam68 (KHDRBS1) is 0.564; in assay [7], 0.587; in assay [8], 0.882; in assay [9], 0.211; in [10], 1.16; in assay [11] it was 0.309. Further, the composite z-score is -0.713 in assay [12]; 1.28 in [13]; 0.792 in [14]; 1.2 in the assay on Lefty1; 0.386 in assay [16]. Also, the composite Z-score in assay [1] is 0.156 (inactive). Further, the z-score was 1.37 in [15] and 0.114 (inactive) in assay [17].

In the case of `CCCCN1CC=CC23O[C@@H]4C=CCCOC(=O)C4[C@H]2C(=O)N(CCCCCCO)[C@@H]3C1=O` (stereo not given in full), the composite z-score was 0.339 in the assay with Albumin (Bos taurus); -0.275 in [2]; -0.175 in [3]; 0.876 in [4]; 0.376 in assay [5]; 0.316 in [6]. The composite z-score in the assay with Sam68 (KHDRBS1) is 0.474; in [7], -1; in [8] it was -0.254; in assay [9], 0.435; in assay [10] it was -0.268; in assay [11] it was 0.0134. Besides, the composite z-score in assay [12] is -0.796; in assay [13], 0.0593; in [14], -0.88; in the assay with Lefty1, 1.28; in assay [16], 0.379. Also, the composite Z-score in assay [1] is 0.0289 (inactive). The z-score was 0.807 in assay [15] and -0.947 (inactive) in [17].

For `NCCCCCCNC(=O)[C@@H]1C[C@@H]2C(=O)NCC(=O)N2[C@@H]1c1ccc(O)cc1`, the composite z-score in the assay with Albumin (Bos taurus) is 0.741; in [2] it was -0.232; in assay [3], -0.124; in assay [4] it was 0.4; in [5] it was 0.738; in assay [6], 0.0946. Besides, the composite z-score in the assay with Sam68 (KHDRBS1) came out at 1.28; in assay [7], 1.17; in assay [8], 1.17; in assay [9], 1.2; in assay [10], 1.14; in assay [11], 0.183. The composite z-score amounted to 0.971 in assay [12]; 1.46 in assay [13]; 1.62 in assay [14]; 1.63 in the assay with Lefty1; 0.846 in assay [16]. Moreover, the composite Z-score in assay [1] was 0.706 (inactive). In addition, the z-score in assay [15] was -0.614; in [17], 1.14 (inactive).

Regarding `NCCCCCNC(=O)[C@@H]1C[C@@H]2C(=O)N[C@@H](Cc3ccccc3)C(=O)N2[C@@H]1c1ccc(O)cc1`, the composite z-score in the assay with Albumin (Bos taurus) was 0.507; in assay [2] it was -0.0716; in assay [3], -0.108; in assay [4], 0.231; in [5] it was 2.21; in assay [6], -0.304. The composite z-score in the assay on Sam68 (KHDRBS1) is 1.24; in assay [7], -0.129; in assay [8], 0.968; in [9], 1.85; in [10], 0.958; in [11] it was 0.255. Moreover, the composite z-score in assay [12] came to 0.89; in assay [13] it was 1.28; in assay [14] it was 0.871; with Lefty1, 0.865; in [16], 0.86. For the same compound, the composite Z-score in assay [1] was 0.839 (inactive). Also, the z-score in [15] was 0.972; in assay [17], -0.365 (inactive).

The record behind these values is PubChem BioAssay.
